Screening data as filed in PubChem BioAssay.
KB-3-1 cytotox = kills parental KB-3-1 adenocarcinoma cells; actives 1.4% (n = 400,000); Potency, µM (doses to about 46.1 µM), usual class: cytotoxic; AID 1347075; KB-3-1 viability, CellTiter-Glo ATP luminescence, 72 h; also: nearly all actives have a fitted effect of over 60% in size
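Parental KB-3-1 adenocarcinoma cells in phenol-red-free DMEM with 10% FBS were pin-treated with compounds at several concentrations, incubated 72 h at 37 °C, and viability read by CellTiter-Glo luminescence; concentration-effect curves were fitted after normalization.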
Gal4-VP16 FLuc = counter-screen for ROR gamma inhibitors: Gal4-VP16 reporter. Drosophila S2 Gal4-VP16 UAS-luciferase, luminescence, 20 h. actives 3.5% (n = 310,000). Potency, µM (highest dose often 53.6 µM), most hits filed as inhibitors. AID 2546;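 also: Gal4-VP16 expression switched on by copper sulfate through the metallothionein promoter; nearly all actives have a fitted effect of over 50% in size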
KB-V1 MDR tox = KB-V1 MDR subline cytotoxicity | AID 1347076 | actives 3.4% (n = 400,000) | Potency, µM (top dose mostly 46.1 µM), hits mostly cytotoxic | KB-V1 MDR cells viability, CellTiter-Glo, 72 h; also: nearly all actives have a fitted effect of over 60% in size
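Potencies derive from concentration-effect curves fitted to normalized luminescence (CellTiter-Glo) of KB-V1 cells treated for 72 h at 37 degrees C in phenol-red-free DMEM containing 10% FBS.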
RORg inh = blocks mouse ROR gamma transcriptional activity | actives 5.4% (n = 310,000) | Drosophila S2 Gal4-RORgamma UAS-luciferase reporter, 20 h | Potency, µM (titrated, usually from 53.6 µM), usual class: inhibitors; also: nearly all actives have a fitted effect of over 60% in size
Target sequence (P51450 whole entry, looked up, the tested form may be a part): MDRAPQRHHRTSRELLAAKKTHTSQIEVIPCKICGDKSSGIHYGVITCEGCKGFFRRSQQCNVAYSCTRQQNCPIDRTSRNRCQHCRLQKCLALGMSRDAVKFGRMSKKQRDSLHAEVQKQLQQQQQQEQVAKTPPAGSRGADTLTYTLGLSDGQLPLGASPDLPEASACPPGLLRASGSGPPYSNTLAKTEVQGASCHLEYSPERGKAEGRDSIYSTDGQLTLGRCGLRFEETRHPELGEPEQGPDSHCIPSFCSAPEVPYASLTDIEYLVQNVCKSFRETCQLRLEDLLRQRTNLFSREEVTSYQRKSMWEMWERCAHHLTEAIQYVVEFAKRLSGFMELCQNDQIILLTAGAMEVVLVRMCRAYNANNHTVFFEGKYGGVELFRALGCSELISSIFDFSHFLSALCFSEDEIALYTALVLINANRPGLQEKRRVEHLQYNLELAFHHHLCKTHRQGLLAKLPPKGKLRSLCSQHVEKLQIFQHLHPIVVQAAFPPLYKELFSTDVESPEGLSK
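Drosophila S2 cells stably expressing Gal4-DBD/mouse RORγ fusion under metallothionein promoter plus UAS-luciferase; compound 1 h, then 700 uM CuSO4 induction for 20 h at ambient temperature; inhibition read as reduced luminescence.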
SW480 rerep = DNA re-replication induction in SW480 cells; SW480 DNA re-replication, Hoechst DNA content imaging, 48 h; Potency, µM (highest dose often 46.1 µM), most hits filed as activators; actives 1.8% (n = 340,000); also: nearly all actives have a fitted effect of over 55% in size
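Hoechst fluorescence of nuclei (405 nm excitation, 500-530 nm emission) measured by plate-scanning imager after 48 hr compound exposure at 37 C; re-replication scored as increased number of nuclei with elevated intensity.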
MCF10A rerep = induces DNA re-replication in MCF 10a normal breast cells. MCF 10A DNA re-replication, Hoechst nuclear intensity, 48 h. Potency, µM (highest dose often 46.1 µM), usual class: activators. actives 2.9% (n = 350,000); also: nearly all actives have a fitted effect of over 50% in size
Of the large screens only hits and unclear results are named; the others gave an inactive call; ! = a repeat was not active. This is a sample that favours compounds with a hit; in the whole collection about 10% have one here. Calls follow the shape of the dose curve; as a rule, active = well fitted curve in the direction sought with a large enough effect; inconclusive = small, poorly fitted or top-dose-only effect, or another doubt; inactive = no such curve, though single readings can be large; an effect the other way counts as inactive or inconclusive.

O=S1(=O)C2CC3C=CC2(O3)C(O)C(Cc2ccccc2)N1Cc1cccc(C(F)(F)F)c1 (centres undefined)	none (no result: KB-3-1 cytotox, KB-V1 MDR tox, SW480 rerep, MCF10A rerep)
COc1cccc(C(=O)Oc2cc3c4c(c2)C(C)=CC(C)(C)N4C(=O)C3=O)c1	Gal4-VP16 FLuc inconclusive, RORg inh inconclusive, SW480 rerep 4.1µM, MCF10A rerep inconclusive
C[n+]1c2n(c3ccccc31)N=C(c1ccccc1)CS2	KB-3-1 cytotox 2.9µM, SW480 rerep inconclusive, MCF10A rerep inconclusive
Cn1c(-c2ccc(Br)o2)nc2cc(Br)ccc21	KB-V1 MDR tox inconclusive, RORg inh inconclusive
Cc1ccc(Nc2nc(N)nc(CSC(=S)N3CCOCC3)n2)c(C)c1	KB-V1 MDR tox 8.2µM, RORg inh inconclusive
COC(=O)Nc1sc2c(c1C(=O)NC1CC1)CCCCCC2	KB-V1 MDR tox 23µM, RORg inh inconclusive, MCF10A rerep inconclusive
Brc1ccc(-c2nc(-c3ccccn3)no2)o1	KB-3-1 cytotox inconclusive, Gal4-VP16 FLuc 7.08µM, RORg inh inconclusive
Cc1cc(Oc2ccccc2)nc(SCC(N)=O)n1	none
COc1ccc(CNc2oc(/C=C/c3cccc(OC)c3)nc2C#N)cc1	none (no result: Gal4-VP16 FLuc, RORg inh, SW480 rerep, MCF10A rerep)
O=S1(=O)C2CC3C=CC2(CN1Cc1ccccc1)O3 (centres undefined)	none (no result: KB-3-1 cytotox, KB-V1 MDR tox, SW480 rerep, MCF10A rerep)
Cc1ccc(C(C)C)c(OCc2ccc(C(=O)N/N=C/c3cccc(O)c3O)cc2)c1	Gal4-VP16 FLuc 2.5µM, RORg inh 1µM, SW480 rerep inconclusive, MCF10A rerep inconclusive
Cc1cc(C2(c3ccc(O)c(C)c3)C(=O)Nc3ccccc32)ccc1O	KB-3-1 cytotox inconclusive, Gal4-VP16 FLuc 16µM, SW480 rerep inconclusive, MCF10A rerep inconclusive
COc1ccccc1CN(C)C(=O)c1cc(-c2cc(OC)c(OC)c(OC)c2)nc2ccccc12	KB-V1 MDR tox inconclusive, MCF10A rerep inconclusive
Cc1nc2c(O)c3c(c(O)c2nc1C)C1C=CC3CC1	KB-V1 MDR tox inconclusive, SW480 rerep 3.3µM, MCF10A rerep 5.2µM (no result: Gal4-VP16 FLuc, RORg inh)
CCOC(=O)C1=NN(C(=O)Cc2ccccc2)C(O)(c2ccc(Cl)cc2)C1 (centres undefined)	Gal4-VP16 FLuc 10µM, RORg inh 5.62µM, SW480 rerep inconclusive, MCF10A rerep inconclusive
O=C(Nc1ccc2oc(-c3ccccc3)nc2c1)C1CCCO1 (centres undefined)	KB-3-1 cytotox inconclusive, KB-V1 MDR tox inconclusive
COCCCn1c(SCC(=O)Nc2ccc(C)cc2)nc2ccccc2c1=O	KB-V1 MDR tox inconclusive, MCF10A rerep inconclusive
O=C(Nc1ccccc1)c1cccc(-c2nnc(-c3ccccc3)o2)c1	none
O=C(N/N=C/c1cccnc1)c1cc(-c2ccccc2OCc2ccccc2)n[nH]1	KB-3-1 cytotox inconclusive, KB-V1 MDR tox inconclusive, SW480 rerep inconclusive, MCF10A rerep 14.6µM
CCOc1ccccc1C(=O)Nc1ccc(S(=O)(=O)Nc2onc(C)c2C)cc1	none (no result: Gal4-VP16 FLuc, RORg inh, SW480 rerep, MCF10A rerep)
COc1cccc(NC(=O)CSc2nnc3c(n2)[nH]c2ccc(C)cc23)c1	SW480 rerep inconclusive, MCF10A rerep inconclusive
CCn1c(C)nc2cc(NC(=O)Nc3cccc(C(C)=O)c3)ccc21	Gal4-VP16 FLuc 14µM, RORg inh 16µM
C=CCN1C(=O)/C(=C2/Sc3ccc(OC)cc3N2C)SC1=Nc1cccc(O)c1	SW480 rerep inconclusive, MCF10A rerep 5.8µM
C=CCc1cc(OC)ccc1OCC(O)CN1CCN(c2ccc(OC)cc2)CC1 (centres undefined)	KB-V1 MDR tox 18µM!, MCF10A rerep inconclusive
COc1ccc(CCN2C(=O)C(Oc3ccccc3C)C2c2ccc3c(c2)OCO3)cc1OC (centres undefined)	KB-3-1 cytotox inconclusive, Gal4-VP16 FLuc inconclusive, SW480 rerep inconclusive, MCF10A rerep inconclusive
COc1ccc(-n2nc3c(N4CCC(C(=O)NCc5ccccc5C)CC4)nnc(C)c3c2C)cc1	SW480 rerep inconclusive, MCF10A rerep inconclusive
CCN(C(=O)COc1ccc(C)cc1OC)c1cccc2ccccc12	KB-V1 MDR tox 12µM (no result: Gal4-VP16 FLuc, RORg inh)
O=C(NCCN1CCCC1)C(c1ccccc1)c1ccccc1	SW480 rerep inconclusive, MCF10A rerep 23µM
CCc1ccc(C(=O)c2cn(CC(=O)Nc3ccc4c(c3)OCCO4)c3ccc(C)cc3c2=O)cc1	KB-V1 MDR tox inconclusive (no result: Gal4-VP16 FLuc, RORg inh, SW480 rerep, MCF10A rerep)
COc1ccc(CC(=O)Nc2sc3c(c2C(N)=O)CCCC3)cc1OC	KB-3-1 cytotox inconclusive, KB-V1 MDR tox 13µM
CCOc1ccc(N2CC(C(=O)NC3CCSC3=O)CC2=O)cc1 (centres undefined)	SW480 rerep inconclusive
O=C(NCC(c1ccc2c(c1)OCO2)N1CCN(c2ccccc2)CC1)c1ccc(F)c(F)c1 (centres undefined)	none (no result: Gal4-VP16 FLuc, RORg inh, SW480 rerep, MCF10A rerep)
Nc1nonc1-c1nc2ccccc2n1Cc1ccc(F)cc1Cl	Gal4-VP16 FLuc inconclusive, RORg inh 16µM, SW480 rerep inconclusive
CCNC(=O)C1CCCN(C(=O)c2ccccc2)CC1 (centres undefined)	none (no result: Gal4-VP16 FLuc, RORg inh, SW480 rerep, MCF10A rerep)
CC(=O)Nc1ccc(NC(=O)CSc2ncnc3sc(C)c(C)c23)cc1	KB-V1 MDR tox inconclusive
C=C1C(O)[C@@H]2O[C@]3(CC[C@H](/C=C/C(C)[C@@H]4CC(C)=CC5(O[C@H](C[C@@](C)(O)CO)CCC5O)O4)O3)CC[C@H]2O[C@@H]1C(O)CC(C)[C@H]1OC2(CCCCO2)CCC1C (some centres undefined)	KB-3-1 cytotox 0.021µM, KB-V1 MDR tox inconclusive, SW480 rerep inconclusive (no result: Gal4-VP16 FLuc, RORg inh)
COCCCNc1oc(/C=C/c2ccccc2)nc1C#N	SW480 rerep 7.9µM, MCF10A rerep 16µM
